A short description of experiment [1]: Cytotoxicity counterscreen for inhibitors of SARS-CoV-2 cell entry (AID 1645845). Further: nearly all actives have a fitted effect of over 50% in size. On activity change, negative = cytotoxicity: on the % scale 0 is the no-effect control and ±100 the full control effect. The note with it: outcome: dose series up to 57.1 µM unless noted. In short, it runs like this:
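Expi293F/hACE2 cells seeded overnight; cpd pin-transferred in DMSO, 1 h preincubation, + media, 48 h 37 C 5% CO2; ATPLite 1step luminescence; normalized to cells and no cells.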
A general note: The purpose of a counterscreen is to sort out artefacts and off-target activity.

A short description of experiment [2]: Primary qHTS to identify inhibitors of SARS-CoV-2 cell entry (AID 1645846). Further: nearly all actives have a fitted effect of over 45% in size. Further: potency means the concentration at half of the fitted maximal effect. The note with it: SARS-CoV-2 pseudovirus cell entry assay, luminescence; activity change, negative = inhibition: at 57.1 µM (top of the series) unless noted. In short, it runs like this: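 HEK293 cells stably expressing human ACE2, pre-treated 1 h with compound, then infected with MLV particles pseudotyped with Wuhan-Hu-1 spike (C-terminal 19-aa truncation). Luciferase luminescence after 48 h at 37 °C, normalised to spike PP and bald PP.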
A general note: In qHTS, concentration-response curves come from the screen itself.

Results filed as inconclusive are left out. Active and inactive are the calls of the source. The call rests on the fitted dose curve.

For `N#Cc1ccc(C2CCCc3cncn32)cc1` (configuration not stated), the Potency entry in experiment [1] was “inactive”. Further, the activity change, negative = inhibition in experiment [2] was -13.4% [at 27.1 µM].
Consider `CN1CCN(C(=O)c2ccc(-c3ccc4c(C=O)c(O)ccc4c3)s2)CC1`, for which the Potency entry in experiment [1] and in experiment [2] was “inactive” throughout.
Regarding `C=CCN1C[C@H](C(=O)N(CCCN(C)C)C(=O)NCC)CC2c3cccc4[nH]cc(c34)C[C@H]21` (some centres not stated), in experiment [1], the Potency entry was “inactive”. The activity change, negative = inhibition in experiment [2] is -15.3%.
On the same counts, the results for `N#C/C(=C(/N)Sc1ccc(N)cc1)c1ccccc1C(F)(F)F` are “inactive” and -16.8%.
On the same counts, the results for `CCC(=O)NC[C@H](Cc1ccc(OCCc2nc(-c3ccccc3)oc2C)cc1)N/C(C)=C\C(=O)c1ccc(C(F)(F)F)cc1` are “inactive” and -18.7%.
On the same counts, the results for `CCO[C@@H]1OC(=O)C[C@@H]1NC(=O)[C@@H]1CCCN1C(=O)[C@@H](NC(=O)c1ccc(N)c(Cl)c1)C(C)(C)C` are “inactive” and -14.2%.
As for `CCOC(=O)N[C@@H]1CC[C@@H]2[C@@H](C1)C[C@H]1C(=O)O[C@H](C)[C@H]1[C@H]2/C=C/c1ccc(-c2cccc(F)c2)cn1`, in experiment [1], the Potency result is “inactive”. In addition, in experiment [2], the Potency was 28.2 µM (active).
As to `O=C(NCC(=O)N1CCCC1)Nc1ccc2cnccc2c1`, in experiment [1], the Potency result is “inactive”. The activity change, negative = inhibition in experiment [2] was -15.6%.
On the same counts, the results for `O=C(Nc1ccc(-c2ccnc(Nc3ccc(N4CCOCC4)cc3)n2)cc1)C1CCCN1` (configuration not stated) are “inactive” and -3.33%.
On the same counts, the results for `CCS(=O)(=O)N1CCC(C(C)n2c(C)c(C(=O)NCc3c(OC)cc(C)[nH]c3=O)c3ccccc32)CC1` (configuration not stated) are “inactive” and -8.61%.
As for `O=C1CC(c2c[nH]c3ccc(F)cc23)C(=O)N1` (configuration not stated), the Potency entry in experiment [1] is “inactive”. Moreover, the activity change, negative = inhibition in experiment [2] was 1.8%.
On the same counts, the results for `C[C@]1(C(=O)N(CCCC(=O)O)Cc2cccc(Cl)c2)CCN1C(=O)c1csc2ccccc12` are “inactive” and -20.2%.
On the same counts, the results for `NS(=O)(=O)NCCNc1nonc1C(=Nc1ccc(F)c(Br)c1)NO` are “inactive” and -14.4%.
On to `COC(=O)[C@H]1[C@@H](O)[C@@]2(O)c3c(OC)cc(O[C@@H]4O[C@@H]([C@@H](O)CO)CO[C@H]4OC)cc3O[C@@]2(c2ccc(OC)cc2)[C@@H]1c1ccccc1`, for which the Potency entry in experiment [1] and in experiment [2] was “inactive” in each case.
Consider `COC1=C2C[C@H](C)C[C@H](OC)[C@H](O)[C@@H](C)/C=C(/C)[C@H](OC(N)=O)[C@@H](OC)/C=C\C=C(\C)C(=O)NC(=CC1=O)C2=O`, for which the Potency result in experiment [1] and in experiment [2] was “inactive” throughout.
As for `Oc1ccc(Nc2nc(-c3ccc(Cl)cc3)cs2)cc1`, the Potency result in experiment [1] is “inactive”. Further, the Potency in experiment [2] is 28.2 µM (active).
As to `Cc1ccc(NC(=O)Nc2nnc(Sc3ncnc4cc(OCCCN5CCOCC5)ccc34)s2)cc1`, the Potency result in experiment [1] and in experiment [2] was “inactive” throughout.
As for `CC[C@H](Nc1ncnc2nc[nH]c12)c1oc2ccccc2c(=O)c1-c1cccc(F)c1`, the Potency entry in experiment [1] and in experiment [2] was “inactive” throughout.
As to `CC(C)Oc1ccc(-c2nn([C@@H](C)c3oc4ccc(F)cc4c(=O)c3-c3cccc(F)c3)c3ncnc(N)c23)cc1F`, in experiment [1], the Potency result was “inactive”. The activity change, negative = inhibition in experiment [2] was -16.7%.
As to `OC1CCC([C@H](O)C[C@H]2c3c(F)cccc3-c3cncn32)CC1` (some centres not stated), the Potency entry in experiment [1] and in experiment [2] was “inactive” in each case.
Consider `CC(C)=CCC[C@](C)(O[C@@H]1O[C@H](CO[C@@H]2O[C@H](CO)[C@@H](O)[C@H](O)[C@H]2O)[C@@H](O)[C@H](O)[C@H]1O)[C@H]1CC[C@]2(C)[C@@H]1[C@H](O)C[C@@H]1[C@@]3(C)CC[C@H](O[C@@H]4O[C@H](CO)[C@@H](O)[C@H](O)[C@H]4O[C@@H]4O[C@H](CO)[C@@H](O)[C@H](O)[C@H]4O)C(C)(C)[C@@H]3CC[C@]12C`, for which, in experiment [1], the Potency entry is “inactive”. For the same compound, the activity change, negative = inhibition in experiment [2] was -3.97% [at 27.1 µM].
In the case of `CC(C)(C)Sc1c(CC(C)(C)C(=O)O)n(Cc2ccc(Cl)cc2)c2ccc(OCc3ccc4ccccc4n3)cc12`, the Potency result in experiment [1] and in experiment [2] was “inactive” throughout.
On to `CC(C)(CO)n1cc(C(=O)c2cncc(NC(=O)Cc3ccc(Cl)cn3)c2)c2cnc(N)nc21`, for which the Potency entry in experiment [1] and in experiment [2] was “inactive” throughout.
For `Cc1c(F)ccc(C(=O)Nc2cc([N+](=O)[O-])ccc2N2CCN(C)CC2)c1Cl`, in experiment [1], the Potency result is “inactive”. In addition, in experiment [2], the activity change, negative = inhibition is -18.7%.
`CC(C)[C@@H](CS(=O)(=O)C(C)C)N1C(=O)[C@@](C)(CC(=O)O)C[C@H](c2cccc(Cl)c2)[C@H]1c1ccc(Cl)cc1`: in experiment [1], the Potency entry was “inactive”. Also, the activity change, negative = inhibition in experiment [2] is -11.9%.
Take `Cc1cc(-c2cnn3c(NCC4CC(C)(O)C4)cc(Oc4cccnc4)nc23)ccc1C(=O)NC1CC1` (configuration not stated): in experiment [1], the activity change, negative = cytotoxicity is 4.49% [at 5.25 µM] (inactive). For the same compound, in experiment [2], the activity change, negative = inhibition is -11.3% [at 5.25 µM].
As to `C=C1[C@H](OC(=O)/C=C(\C)CC)C[C@@H](C(C)C)[C@@H]2[C@H]([C@@H](C)OC(C)=O)C(=O)C[C@@H]12`, the Potency entry in experiment [1] was “inactive”. In experiment [2], the activity change, negative = inhibition was -14.8%.
On the same counts, the results for `OCc1ccccc1O[C@@H]1O[C@H](CO)[C@@H](O)[C@H](O)[C@H]1O` are “inactive” and -12.3%.
On the same counts, the results for `Cc1ccc(NC(=O)[C@H]2CCCN(C(=O)c3c(C)cccc3F)[C@H]2c2ccc(NC3CCCC3)cc2)cc1C(F)(F)F` are “inactive” and -27.6%.
On the same counts, the results for `C/C=C/C[C@@H](C)C(=O)[C@H]1C(=O)N[C@@H](C(C)C)C(=O)N(C)CC(=O)N(C)[C@@H](CC(C)C)C(=O)N[C@@H](C(C)C)C(=O)N(C)[C@@H](CC(C)C)C(=O)N[C@@H](C)C(=O)N[C@H](C)C(=O)N(C)[C@@H](CC(C)C)C(=O)N(C)[C@@H](CC(C)C)C(=O)N(C)[C@@H](C(C)C)C(=O)N1C` are “inactive” and -14.4% [at 27.1 µM].
On to `NC1=N[C@@]2(c3cc(NC(=O)c4ccc(F)cn4)ccc3F)COC[C@H]2CS1`, for which the Potency result in experiment [1] was “inactive”. Moreover, the activity change, negative = inhibition in experiment [2] was -18.7%.

Values taken from PubChem BioAssay (NCATS).
